In the library only some 7.4% were active in any assay of this set; here they are far more common.
PD-1 reversal = activators reversing PD-1 mediated T-cell inhibition. primary human CD4 T cells, PD-L1 beads, CellTiter-Glo 96 h. activation, % (test concentration not listed). 29,000 tested, under 10 active; call rule not given here;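 further: 0% = median vehicle wells and 100% = positive control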
Hedgehog inh = Sonic Hedgehog pathway inhibition; Shh-LIGHT2 Gli-luciferase reporter, 30 h; inhibition, % (concentration not given with the values); hit rate 2.1% among 22,000; AID 2313;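 active means mean inhibition across valid replicates above about 65%, limit read from the data; inconclusive means mean under the limit, yet half or more replicates past it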;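 further: pathway switched on by Shh-conditioned medium diluted 1 in 25 in low serum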
NOMO-1 viab = STK33 inhibitor candidate reducing NOMO-1 cell viability; NOMO-1 AML viability, CellTiter-Glo luminescence, 72 h; inhibition, % (test concentration not listed); hit rate 7.5% among 37,000; in the data active means inhibition above about 80%; inconclusive means no clear call, values can overlap the other calls
YB-1 expr inh = YB-1 expression inhibition; U2OS, qRT-PCR YB-1 vs CDIP delta delta Cp, 16 h; stronger effect = higher value; zero = DMSO, each unit about twofold; delta delta Cp (YB-1 minus CDIP) (test concentration not listed); hit rate 0.37% among 30,000;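 active means delta delta Cp rounded down to an integer at or above 3, about 3 SD of DMSO wells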;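 further: higher means less YB-1 transcript or more CDIP transcript relative to DMSO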
MITF inhib = MITF inhibition; hit rate 0.28% among 37,000; inhibition, % (concentration not given with the values); TRPM1 promoter luciferase, luminescence, 24 h; AID 2240; in the data active means inhibition above about 85%; inconclusive means no clear call, values can overlap the other calls; inactive means below about 68%;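 further: human melanocyte line stably carrying TRPM1 promoter luciferase reporter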
An asterisk follows results filed as active; ? = inconclusive; nt = not tested or not shown.

SMILES	PD-1 reversal	Hedgehog inh	NOMO-1 viab	YB-1 expr inh	MITF inhib
COc1cccc(S(=O)(=O)NCc2ccc(C(=O)Nc3ccc(Cl)cc3)cc2)c1	-0.9	nt	16.7	nt	41.9
CSc1c(C#N)c(-c2ccc(Cl)cc2)nn1C	-0.5	-57.2	27.6	-0.137	-13.2
C=CC1(C)C[C@H](OC(=O)C(C)CO)[C@H]2C(=C)C(=O)O[C@@H]2C1C(=C)CO (some centres not stated)	-7.7	31.6	115.5*	-0.11	4.6
CN(C)/C=N/C1N=C(C2CC2)N(C)C(=O)N1 (configuration not stated)	1.3	-30.0	13.0	0.163	-3.3
C[C@H]1CN([C@@H](C)CO)C(=O)c2cccc(NC(=O)Nc3ccc4c(c3)OCO4)c2O[C@@H]1CN(C)Cc1ccc(C(F)(F)F)cc1	-3.4	-5.5	109.9*	-0.448	42.0
CC(=O)c1cccc(NC(=O)CN2C(=O)c3ccccc3S2(=O)=O)c1	2.5	nt	-24.5	nt	22.9
C[C@@H]1CN([C@@H](C)CO)C(=O)c2cccc(N(C)C)c2O[C@H]1CN(C)Cc1ccc(C(=O)Nc2ccccc2N)cc1	-1.6	nt	90.3*	-0.486	-5.0
Cc1[nH]c2ccccc2c1C(c1ccccc1)N1CCN(C)CC1 (configuration not stated)	-6.9	?	117.0*	-0.272	55.8
C=CC1(C)C=C2CCC3C(C)(C)C(O[C@@H]4O[C@@H](CO)[C@H](O)[C@H]4O)CCC3(C)C2CC1O[C@@H]1O[C@H](CO)[C@@H](O)[C@H](O)[C@H]1O (some centres not stated)	nt	99.5*	nt	0.914	nt
COc1cc(/C=C\C(=O)O)cc(OC)c1OC	nt	21.4	nt	0.0428	nt
C[C@@H]1CN([C@@H](C)CO)C(=O)Cc2cc(NC(=O)Nc3ccc(C(F)(F)F)cc3)ccc2O[C@@H]1CN(C)C(=O)Nc1ccc2c(c1)OCO2	nt	82.6*	124.6*	0.0516	54.7
CN(C)C1=NC(C(F)(F)F)(C(F)(F)F)N=C(c2ccccc2)O1	0.0	-27.1	-5.5	-0.327	-7.5
O=C(CN(C1CCCCC1)S(=O)(=O)c1ccc(Br)cc1)Nc1c(F)cccc1F	nt	nt	13.5	nt	24.6
COc1ccc(S(=O)(=O)Nc2ccc3c(c2)C(=O)N([C@@H](C)CO)C[C@@H](C)[C@@H](CN(C)Cc2ccc(-c4ccccc4)cc2)O3)cc1	-1.7	10.7	91.0*	0.0783	47.7
Cc1ccc(S(=O)(=O)NCCSc2ncc(-c3ccc([N+](=O)[O-])cc3)[nH]2)cc1	nt	nt	21.0	nt	37.9
Nc1cc(C(F)(F)F)ccc1Oc1ccc(C2CCCCC2)cc1	-4.7	19.7	113.4*	-0.58	10.0
COc1cc(OC)c(O[C@@H]2O[C@H](COC(=O)c3cc(O)c(O)c(O)c3)[C@@H](O)[C@H](O)[C@H]2O)c(OC)c1	-1.9	8.9	35.1	5.57*	7.1
c1ccc2c(Cc3c[nH]c4ccccc34)c[nH]c2c1	nt	-23.0	-9.9	-0.26	25.1
C[C@H](CO)N1C[C@H](C)[C@H](CN(C)S(=O)(=O)c2ccc(Cl)cc2)Oc2ccc(NC(=O)Nc3ccc(C(F)(F)F)cc3)cc2CC1=O	-5.4	72.4*	133.6*	0.634	50.0
COc1ccc(S(=O)(=O)N(C)CC(=O)Nc2ccc(I)cc2)cc1OC	-2.5	nt	10.7	nt	8.8
C[C@@H]1CN([C@H](C)CO)C(=O)Cc2cc(NC(=O)Nc3cccc4ccccc34)ccc2O[C@@H]1CN(C)Cc1ccc(Oc2ccccc2)cc1	-4.7	35.3	110.5*	0.0327	14.1
Clc1ccc(Sc2ccc(-c3ccccn3)s2)cc1	-0.5	21.1	12.5	-0.576	-28.6
C[C@H]1CN([C@@H](C)CO)C(=O)c2cc(NS(=O)(=O)c3ccc(F)cc3)ccc2O[C@@H]1CN(C)Cc1ccc(Oc2ccccc2)cc1	-2.3	29.7	117.0*	-0.491	14.7
C[C@@H]1CN([C@@H](C)CO)C(=O)c2cc(NC(=O)NC3CCCCC3)ccc2O[C@@H]1CN(C)Cc1ccc(-c2ccccc2)cc1	-6.2	4.2	116.6*	-0.0317	8.8
COc1ccccc1NC(=O)CSc1nnc(-c2ccccc2)n1-c1cccc(C)c1	-1.1	nt	23.6	nt	41.8
Cc1ccc(S(=O)(=O)Nc2ccc3c(c2)CC(=O)N([C@@H](C)CO)C[C@H](C)[C@H](CN(C)Cc2ccc(-c4ccccc4)cc2)O3)cc1	nt	-8.3	49.0	-0.013	26.5
Cc1ccccc1-c1nc(SCC(=O)Nc2ccc(F)c(Cl)c2)n[nH]1	nt	nt	3.2	nt	2.6
C[C@@H]1CN([C@H](C)CO)C(=O)c2cc(NC(=O)Cc3cn(C)c4ccccc34)ccc2O[C@@H]1CN(C)C(=O)Nc1cccc2ccccc12	-5.1	20.7	98.8*	-0.104	-14.0
